Measurements taken from PubChem BioAssay (EPA / NIEHS).
Calls of active or inactive are those of the source. The calls were made as follows: active = hit-call score of the fitted dose curve at least 0.9, where 1 is the maximum; inactive = score below 0.9.

Experiments:
[1] = APR_HepG2_NuclearSize_72hr: Apredica 72-hour HepG2 Assay for Nuclear Size (AID 2282925); details: high-content imaging, actives raise or lower the signal
Outline: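 Compounds (0.39–200 uM, final DMSO 0.5%) were applied to HepG2 for 72 hr. Cells were then formaldehyde-fixed, permeabilized and labelled with Hoechst 33342. Nuclear diameter was quantified from six images per well.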

[2] = ATG_CRE_CIS: Attagene CIS-FACTORIAL HepG2 Assay for human cAMP Responsive Element (CRE) binding protein 3 (AID 2282926); details: HepG2 CRE cis-reporter, Attagene multiplexed mRNA; actives raise or lower the signal
Outline: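 Induced reporter mRNA from a CRE cis element, measured in HepG2 among many multiplexed units at 24 h. Detection used RT-PCR plus capillary electrophoresis of fluorescent fragments; DMSO served as negative control.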

[3] = biological target: CCAAT/enhancer-binding protein beta (Homo sapiens) (UniProt P17676); test: ATG_C_EBP_CIS: Attagene CIS-FACTORIAL HepG2 Assay for human CCAAT/Enhancer Binding Protein (C/EBP) beta (AID 2282927); details: HepG2 Attagene cis-factorial transcription factor reporter; actives raise or lower the signal
Outline: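 RT-PCR/capillary electrophoresis fluorescence of reporter mRNA, 24 h post-dose, in HepG2 cells carrying transfected cis-promoter reporter units. Bidirectional curve fitting against DMSO baseline captures gain or loss of signal.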

[4] = ATG_CMV_CIS: Attagene CIS-FACTORIAL HepG2 Assay for human CMV (Internal Marker) (AID 2282928); details: HepG2 CMV promoter reporter, transcription factor profiling; actives raise or lower the signal;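 also: endpoint acts as a background internal control marker rather than a target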
Outline: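 Reporter transcripts from transfected HepG2 cells are isolated after 24 h of chemical dosing, reverse-transcribed and amplified. Fragments labeled with 6-FAM are cut with HpaI and quantified by capillary electrophoresis; DMSO defines baseline.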

[5] = ATG_DR4_LXR_CIS: Attagene CIS-FACTORIAL HepG2 Assay for human Liver X Receptor (LXR), DR4 submotif (AID 2282929); details: HepG2 Attagene DR4 cis-reporter, mRNA transcription; actives raise or lower the signal
Outline: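 Endogenous factor activity at a DR4 cis-element is read as reporter mRNA in transiently transfected HepG2 cells. Exposure lasts 24 h; transcripts are amplified, fluorescently labelled and sized by capillary electrophoresis, with DMSO as baseline.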

[6] = biological target: Aryl hydrocarbon receptor (Homo sapiens) (UniProt P35869); test: ATG_Ahr_CIS: Attagene CIS-FACTORIAL HepG2 Assay for human Aryl Hydrocarbon Receptor (Ahr) (AID 2282930); details: HepG2 AhR cis-factorial reporter transcription; actives raise or lower the signal
Outline: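 HepG2 cells transiently transfected with cis-element-driven multiplexed reporter transcription units; endogenous transcription factor activity measured as reporter mRNA 24 h after dosing. RT-PCR, 6-FAM labelling, HpaI digestion, capillary electrophoresis; bidirectional fitting versus DMSO baseline.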

[7] = ATG_AP_1_CIS: Attagene CIS-FACTORIAL HepG2 Assay for human Activator Protein 1 (AP-1) (AID 2282931); details: HepG2 Attagene cis-factorial AP-1 reporter mRNA; actives raise or lower the signal
Outline: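 Fluorescence of labelled PCR fragments separated by capillary electrophoresis gives reporter mRNA levels. HepG2 with transfected cis-regulated reporter units, 24 h exposure; DMSO serves as baseline for bidirectional curve fits.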

[8] = ATG_AP_2_CIS: Attagene CIS-FACTORIAL HepG2 Assay for human Activator Protein 2 (AP-2) (AID 2282932); details: HepG2 AP-2 cis-reporter, Attagene transcription factor profiling; actives raise or lower the signal
Outline: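 Cells (HepG2) transfected with promoter-driven reporter constructs, treated 24 h. Total RNA reverse-transcribed, reporter cDNA PCR-amplified, FAM-labelled by primer extension, digested, resolved by capillary electrophoresis. Activity fitted both directions versus DMSO.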

[9] = ATG_BRE_CIS: Attagene CIS-FACTORIAL HepG2 Assay for human Bone Morphogenetic Protein (BMP) Response Element (BRE) (AID 2282933); details: HepG2 BMP response element reporter, Attagene transcription factor profiling; actives raise or lower the signal
Outline: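 Transient MRTU transfection of human HepG2 liver cells; 24 h compound treatment; total RNA isolated, reverse-transcribed, PCR-amplified, 6-FAM labelled, HpaI-cut, capillary electrophoresis. DMSO = negative control/baseline, bidirectional fit.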

[10] = biological target: Retinoic acid receptor alpha (Homo sapiens) (UniProt P10276); test: ATG_DR5_RAR_CIS: Attagene CIS-FACTORIAL HepG2 Assay for human Retinoic Acid Receptor Alpha (RARE), DR5 submotif (AID 2282934); details: HepG2 Attagene cis-factorial RARE DR5 reporter, mRNA; actives raise or lower the signal;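 as to AC50: reporter responds to endogenous RAR alpha beta and gamma in HepG2 not RARA alone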
Outline: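 HepG2 cells transiently transfected with multiplexed reporter units under cis (DR5 RARE) promoters, so endogenous transcription factor activity is measured. After 24 h compound exposure, reporter mRNA is quantified by RT-PCR with fluorescent labelling and capillary electrophoresis; bidirectional fitting versus DMSO.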

[11] = biological target: Transcription factor E2F1 (Homo sapiens) (UniProt Q01094); test: ATG_E2F_CIS: Attagene CIS-FACTORIAL HepG2 Assay for human E2F Transcription Factor 1 (AID 2282935); details: HepG2 Attagene cis-reporter, E2F reporter RNA transcripts; actives raise or lower the signal
Outline: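 First, HepG2 cells were transfected with reporter transcription units. Next, they were dosed for 24 h. Then RNA was isolated, converted to cDNA, PCR-amplified, FAM-labeled, HpaI-digested and analyzed by capillary electrophoresis.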

[12] = ATG_E_Box_CIS: Attagene CIS-FACTORIAL HepG2 Assay for human Enhancer Box (E-box) (AID 2282936); details: HepG2 E-box cis-reporter transcription, actives raise or lower the signal
Outline: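 Endogenous transcription factor activity was sensed in human HepG2 liver cells through transfected cis-promoter reporter units. After 24 h of dosing, total RNA was reverse-transcribed and reporter cDNA resolved by capillary electrophoresis.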

[13] = ATG_M_61_CIS: Attagene CIS-FACTORIAL HepG2 Assay for M61 Transcription Factor (Internal Marker) (AID 2282937); details: HepG2 Attagene CIS-FACTORIAL M61 internal marker reporter; actives raise or lower the signal
Outline: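 This endpoint serves as an internal background control within a multiplexed HepG2 cis-reporter panel. Cells are exposed for 24 h; reporter mRNA is amplified, fluorescently labelled and sized by capillary electrophoresis, with DMSO as negative control.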

[14] = ATG_M_19_CIS: Attagene CIS-FACTORIAL HepG2 Assay for M19 Transcription Factor (Internal Marker) (AID 2282939); details: HepG2 Attagene CIS-FACTORIAL M19 internal marker reporter; actives raise or lower the signal
Outline: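 Transfect HepG2 with MRTU reporter library → dose chemical, 24 h → isolate total RNA, reverse-transcribe with oligo(dT) → PCR, 6-FAM label, HpaI cut (2 h, 37 C) → capillary electrophoresis. Bidirectional fit vs DMSO.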

[15] = ATG_ERE_CIS: Attagene CIS-FACTORIAL HepG2 Assay for Estrogen Response Element (ERE) (AID 2282940); details: HepG2 ERE cis-reporter, Attagene RNA transcript; actives raise or lower the signal
Outline: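 Transient MRTU transfection of human HepG2; cis-element promoters; 24 h dosing; total RNA → RT (oligo dT) → PCR → 6-FAM primer extension → HpaI digest → CE fluorescence. Bidirectional fit, DMSO baseline.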

[16] = ATG_Ets_CIS: Attagene CIS-FACTORIAL HepG2 Assay for human Erythroblast Transformation Specific (ETS) (AID 2282941); details: HepG2 ETS cis-reporter transcription, actives raise or lower the signal
Outline: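 Bidirectional fit versus DMSO of reporter mRNA signal, detected by RT-PCR and capillary electrophoresis in HepG2 cells transiently transfected with cis-element reporters and dosed 24 h.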

[17] = biological target: Hepatocyte nuclear factor 3-beta (Homo sapiens) (UniProt Q9Y261); test: ATG_FoxA2_CIS: Attagene CIS-FACTORIAL HepG2 Assay for human Forkhead box A2 (FOXA2) (AID 2282942); details: HepG2 cis-reporter transcription factor activity, 24 h; actives raise or lower the signal
Outline: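 Cells: HepG2, transient multiplex reporter transfection. Exposure 24 h. Detection: reporter-specific RT-PCR, fluorescent labelling, restriction digest, capillary electrophoresis. Analysis: bidirectional curve fit, DMSO as negative control.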

[18] = ATG_GATA_CIS: Attagene CIS-FACTORIAL HepG2 Assay for human GATA Binding Protein (AID 2282944); details: HepG2 GATA cis-element reporter, Attagene multiplex mRNA; actives raise or lower the signal
Outline: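 Transient MRTU transfection, HepG2, 24 h compound exposure. Total RNA → oligo(dT) RT → PCR → 6-FAM primer extension → HpaI cut → CE. Bidirectional fit vs DMSO.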

[19] = ATG_EGR_CIS: Attagene CIS-FACTORIAL HepG2 Assay for human Early Growth Response 1 (EGR1) (AID 2282938); details: HepG2 Attagene CIS-FACTORIAL EGR reporter mRNA; actives raise or lower the signal
Outline: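 HepG2, transient MRTU transfection (cis promoters), 24 h compound. RNA → RT (oligo-dT) → PCR → 6-FAM labelling → HpaI cut → CE fluorescence. Bidirectional fit, DMSO baseline.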

[20] = ATG_FoxO_CIS: Attagene CIS-FACTORIAL HepG2 Assay for human Forkhead box O (FoxO) (AID 2282943); details: HepG2 Attagene cis-reporter, FoxO element, mRNA; actives raise or lower the signal
Outline: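 HepG2 cells transiently transfected with cis-promoter-driven multiple reporter transcription units; 24 h after chemical dosing, reporter mRNA quantified by RT-PCR, fluorescent primer extension, HpaI digestion and capillary electrophoresis. Bidirectional fitting versus DMSO baseline.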

Measured: AC50

Chain of CCAAT/enhancer-binding protein beta (Homo sapiens) (P17676 whole entry, looked up): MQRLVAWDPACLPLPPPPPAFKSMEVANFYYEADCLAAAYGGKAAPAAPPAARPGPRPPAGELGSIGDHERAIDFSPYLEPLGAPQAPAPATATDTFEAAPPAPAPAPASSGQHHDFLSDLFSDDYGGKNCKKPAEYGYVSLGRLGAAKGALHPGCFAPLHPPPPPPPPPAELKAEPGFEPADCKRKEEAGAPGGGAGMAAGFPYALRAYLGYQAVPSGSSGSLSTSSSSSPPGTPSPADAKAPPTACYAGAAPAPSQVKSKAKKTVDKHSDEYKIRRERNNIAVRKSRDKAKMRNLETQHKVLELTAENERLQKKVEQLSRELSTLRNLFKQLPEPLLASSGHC
Chain of Retinoic acid receptor alpha (Homo sapiens) (P10276 whole entry, looked up): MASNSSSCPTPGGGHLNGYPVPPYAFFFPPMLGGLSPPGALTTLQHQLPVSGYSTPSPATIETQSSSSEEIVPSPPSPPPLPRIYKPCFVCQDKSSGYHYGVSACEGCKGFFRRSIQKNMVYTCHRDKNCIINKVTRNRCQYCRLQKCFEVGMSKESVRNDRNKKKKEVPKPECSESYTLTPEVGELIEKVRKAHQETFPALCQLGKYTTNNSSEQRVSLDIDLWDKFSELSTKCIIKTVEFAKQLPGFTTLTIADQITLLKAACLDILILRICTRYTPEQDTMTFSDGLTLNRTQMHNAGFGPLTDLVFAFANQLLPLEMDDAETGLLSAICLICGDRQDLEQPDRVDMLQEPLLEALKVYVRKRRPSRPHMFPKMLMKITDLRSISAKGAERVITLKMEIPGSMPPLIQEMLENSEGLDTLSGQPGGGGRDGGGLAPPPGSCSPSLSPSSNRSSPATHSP
Chain of Transcription factor E2F1 (Homo sapiens) (Q01094 whole entry, looked up): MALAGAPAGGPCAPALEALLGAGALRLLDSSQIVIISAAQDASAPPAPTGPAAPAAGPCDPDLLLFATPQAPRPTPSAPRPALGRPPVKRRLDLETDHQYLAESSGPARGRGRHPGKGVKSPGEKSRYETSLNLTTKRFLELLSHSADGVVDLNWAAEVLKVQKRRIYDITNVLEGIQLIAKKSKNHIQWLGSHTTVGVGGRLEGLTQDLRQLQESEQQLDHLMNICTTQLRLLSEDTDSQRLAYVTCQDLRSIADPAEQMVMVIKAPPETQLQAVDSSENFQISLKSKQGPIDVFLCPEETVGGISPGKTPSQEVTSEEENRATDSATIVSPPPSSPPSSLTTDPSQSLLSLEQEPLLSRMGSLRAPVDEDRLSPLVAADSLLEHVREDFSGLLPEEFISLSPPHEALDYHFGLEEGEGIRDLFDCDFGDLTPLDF
Chain of Hepatocyte nuclear factor 3-beta (Homo sapiens) (Q9Y261 whole entry, looked up): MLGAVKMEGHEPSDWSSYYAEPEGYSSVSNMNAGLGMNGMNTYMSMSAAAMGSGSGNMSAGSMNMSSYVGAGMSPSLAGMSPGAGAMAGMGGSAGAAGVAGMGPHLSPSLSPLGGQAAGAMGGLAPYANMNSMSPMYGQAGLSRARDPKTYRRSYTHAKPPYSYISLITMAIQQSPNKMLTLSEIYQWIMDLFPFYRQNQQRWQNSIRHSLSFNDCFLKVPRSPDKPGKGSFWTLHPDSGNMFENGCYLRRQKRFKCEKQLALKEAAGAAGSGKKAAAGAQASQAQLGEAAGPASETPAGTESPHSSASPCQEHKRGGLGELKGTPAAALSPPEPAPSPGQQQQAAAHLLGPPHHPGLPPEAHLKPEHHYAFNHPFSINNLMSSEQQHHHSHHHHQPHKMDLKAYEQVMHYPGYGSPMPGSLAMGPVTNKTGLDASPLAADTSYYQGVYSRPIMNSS
Chain of Aryl hydrocarbon receptor (Homo sapiens) (P35869 whole entry, looked up): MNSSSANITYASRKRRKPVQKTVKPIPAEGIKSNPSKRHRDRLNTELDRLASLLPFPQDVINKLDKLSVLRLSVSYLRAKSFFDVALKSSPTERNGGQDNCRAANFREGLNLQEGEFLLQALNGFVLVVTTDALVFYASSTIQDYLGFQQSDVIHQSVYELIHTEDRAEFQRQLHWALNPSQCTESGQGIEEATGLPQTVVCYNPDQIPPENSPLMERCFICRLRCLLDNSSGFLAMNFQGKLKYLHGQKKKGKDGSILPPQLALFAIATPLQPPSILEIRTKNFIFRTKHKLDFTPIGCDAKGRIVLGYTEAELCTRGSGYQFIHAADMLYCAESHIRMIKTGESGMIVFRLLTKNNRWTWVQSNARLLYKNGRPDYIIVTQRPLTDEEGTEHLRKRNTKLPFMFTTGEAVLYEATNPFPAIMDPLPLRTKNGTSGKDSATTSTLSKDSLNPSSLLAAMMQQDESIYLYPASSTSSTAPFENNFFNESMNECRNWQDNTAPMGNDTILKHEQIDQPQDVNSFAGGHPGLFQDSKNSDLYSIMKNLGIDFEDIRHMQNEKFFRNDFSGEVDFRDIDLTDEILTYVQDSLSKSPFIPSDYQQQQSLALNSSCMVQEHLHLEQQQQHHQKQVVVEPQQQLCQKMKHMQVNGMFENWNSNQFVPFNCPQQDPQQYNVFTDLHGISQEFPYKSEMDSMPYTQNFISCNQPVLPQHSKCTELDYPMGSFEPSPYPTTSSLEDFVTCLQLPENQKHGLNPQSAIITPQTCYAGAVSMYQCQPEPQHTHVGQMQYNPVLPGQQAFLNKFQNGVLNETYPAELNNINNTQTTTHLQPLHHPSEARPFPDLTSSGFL

CC(C)N1C(=O)c2ccccc2NS1(=O)=O
active: [5] 62 µM
not listed: [19] | [20]
inactive: all other assays above

COC(=O)NS(=O)(=O)c1ccc(N)cc1
active: [3] 13.2 µM
not listed: [10] | [19] | [20]
inactive: all other assays above

CCNP(=S)(OC)O/C(C)=C/C(=O)OC(C)C (stereo not given)
active: [5] 50 µM | [6] 13.6 µM | [10] 13.6 µM | [15] 13.4 µM
inactive: all other assays above

Cc1cnc(C2=NC(C)(C(C)C)C(=O)N2)c(C(=O)O)c1 (stereo not given)
active: [10] 35.4 µM
inactive: all other assays above

Nc1c(Cl)c(Cl)nc(C(=O)O)c1Cl
active: [6] 31.3 µM
not listed: [10]
inactive: all other assays above

CCC(C)n1c(=O)[nH]c(C)c(Br)c1=O (stereo not given)
not listed: [10]
inactive: all other assays above

COCC(C)N(C(=O)CCl)c1c(C)csc1C (stereo not given)
active: [2] 1.83 µM
not listed: [10] | [19] | [20]
inactive: all other assays above
